From PubChem BioAssay
Some of the results follow. Calls of active or inactive are those of the source. Rule as the data show it, unless noted: active = activation above about 8.9%; inactive = the rest.

Tests used:
[1] = tested on: Fam108b (Abhd17b) serine hydrolase [Mus musculus]; assay: mouse Fam108b serine hydrolase inhibitors, confirmation, counter-screen for RBBP9 inhibitor project, biochemical, fluorescence polarization, triplicate (AID 1978;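 active = inhibition above a limit from the primary screen, the mean over all compounds plus 3 SD, cut at about 19% in these data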;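 also: 0% = median of active Fam108b wells and 100% = catalytically dead S170A mutant; inhibitors free the probe so polarization falls as inhibition rises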); conditions: recombinant Fam108b, FP-Rh probe fluorescence polarization; at 9.51 µM; active compounds read high
[2] = biological target: Glutathione S-transferase omega-1 (Homo sapiens) (UniProt P78417); assay: GSTO1 inhibitor hit confirmation, counter-screen for RBBP9 inhibitor project, biochemical, fluorescence polarization, triplicate (AID 2176;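 active = inhibition above the primary screen's cutoff, its mean inhibition plus 3 SD, cut at about 35% in these data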;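 also: loss of polarization as inhibitors block binding of rhodamine sulfonate ester activity probe; 0% = GSTO1 with DMSO and 100% = wells lacking GSTO1 enzyme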); conditions: recombinant GSTO1, probe fluorescence polarization; at 5.96 µM; active compounds read high
Sequence of Glutathione S-transferase omega-1 (Homo sapiens) (P78417 whole entry, looked up): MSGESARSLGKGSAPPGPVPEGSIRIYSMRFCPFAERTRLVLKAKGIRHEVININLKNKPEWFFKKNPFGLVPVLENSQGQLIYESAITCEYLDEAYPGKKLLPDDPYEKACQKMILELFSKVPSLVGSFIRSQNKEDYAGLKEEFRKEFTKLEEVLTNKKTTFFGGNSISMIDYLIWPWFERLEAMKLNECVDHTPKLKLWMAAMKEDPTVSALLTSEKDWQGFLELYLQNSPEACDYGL

[3] = biological target: Platelet-activating factor acetylhydrolase (Homo sapiens) (UniProt Q13093); assay: pPAFAH (PLA2G7) enzyme inhibitors, confirmation, biochemical, fluorescence polarization, human (AID 463230;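 active = mean inhibition of the triplicate above the hit cutoff set for the earlier primary screen, cut at about 25% in these data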;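 also: 0% = enzyme with DMSO and 100% = wells lacking pPAFAH enzyme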); conditions: recombinant pPAFAH, FP-Rh probe fluorescence polarization; at 3.39 µM; active compounds read high
Sequence of Platelet-activating factor acetylhydrolase (Homo sapiens) (Q13093 whole entry, looked up): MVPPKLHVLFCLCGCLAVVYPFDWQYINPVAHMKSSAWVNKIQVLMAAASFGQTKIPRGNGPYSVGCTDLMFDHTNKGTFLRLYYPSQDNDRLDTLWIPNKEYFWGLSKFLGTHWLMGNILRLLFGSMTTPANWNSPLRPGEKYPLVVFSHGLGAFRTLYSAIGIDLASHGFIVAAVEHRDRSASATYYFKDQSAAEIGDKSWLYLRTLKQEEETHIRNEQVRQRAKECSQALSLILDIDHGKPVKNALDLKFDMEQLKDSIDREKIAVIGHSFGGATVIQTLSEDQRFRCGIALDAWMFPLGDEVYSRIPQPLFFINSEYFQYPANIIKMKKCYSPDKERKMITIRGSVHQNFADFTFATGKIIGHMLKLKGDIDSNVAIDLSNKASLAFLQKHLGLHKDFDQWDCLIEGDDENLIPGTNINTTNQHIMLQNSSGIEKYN

[4] = biological target: Protein-arginine deiminase type-4 (Homo sapiens) (UniProt Q9UM07); assay: human PAD4 inhibitors, confirmation, biochemical, fluorescence polarization (AID 488796;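 active = mean inhibition across replicates above the hit cutoff set by the earlier primary screen, cut at about 15% in these data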;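 also: inhibitors block active-site labeling by the probe so polarization falls; 0% = PAD4 with probe and DMSO and 100% = probe without PAD4 enzyme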); conditions: recombinant PAD4, RCA probe fluorescence polarization; at 6.36 µM; active compounds read high
Sequence of Protein-arginine deiminase type-4 (Homo sapiens) (Q9UM07 whole entry, looked up): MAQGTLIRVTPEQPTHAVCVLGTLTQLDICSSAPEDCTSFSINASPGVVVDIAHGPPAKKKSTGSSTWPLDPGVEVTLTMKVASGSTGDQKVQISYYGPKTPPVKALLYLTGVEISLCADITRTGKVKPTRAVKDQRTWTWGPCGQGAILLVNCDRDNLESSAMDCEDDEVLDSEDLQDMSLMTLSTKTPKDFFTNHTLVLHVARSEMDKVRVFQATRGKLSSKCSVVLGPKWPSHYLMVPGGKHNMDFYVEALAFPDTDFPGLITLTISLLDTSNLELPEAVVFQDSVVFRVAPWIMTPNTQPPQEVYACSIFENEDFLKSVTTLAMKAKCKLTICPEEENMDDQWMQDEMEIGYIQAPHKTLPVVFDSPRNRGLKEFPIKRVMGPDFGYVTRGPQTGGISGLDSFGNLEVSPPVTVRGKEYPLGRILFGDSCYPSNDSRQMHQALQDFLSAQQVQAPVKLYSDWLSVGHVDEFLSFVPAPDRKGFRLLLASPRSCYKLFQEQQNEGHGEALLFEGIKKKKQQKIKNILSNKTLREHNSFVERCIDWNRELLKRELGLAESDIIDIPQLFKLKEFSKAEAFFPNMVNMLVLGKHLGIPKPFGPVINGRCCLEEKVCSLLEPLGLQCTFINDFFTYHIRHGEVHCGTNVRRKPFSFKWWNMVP

[5] = compounds interfering with TAMRA-BSA probe, counter-screen for TCR-CD3 interaction inhibitor project, biochemical, fluorescence, TAMRA-labeled BSA (AID 652035; in the data active = inhibition above about 23%;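 also: 0% = buffer low control and 100% = reference high control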); conditions: TAMRA-labeled BSA probe fluorescence counterscreen; at 9.4 µM; active compounds read high
[6] = tested on: T-cell receptor (TCR)-CD3 interaction, human; assay: TCR-CD3 interaction inhibitors, retest, confirmation, biochemical, fluorescence, TAMRA-labeled TCR probe (AID 652036; in the data active = inhibition above about 19%); conditions: TAMRA-labeled TCR probe fluorescence binding assay; at 9.4 µM; active compounds read high
[7] = biological target: (Lyso)-N-acylphosphatidylethanolamine lipase (Mus musculus) (UniProt Q8VD66); assay: ABHD4 inhibitors, retest, confirmation, biochemical, fluorescence polarization, mouse (AID 720658;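 active = mean inhibition across replicates above the hit cutoff set in the primary screen, cut at about 30% in these data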;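 also: 0% = wild-type ABHD4 with DMSO and 100% = catalytically dead S159A mutant with DMSO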); conditions: purified mABHD4, FP-Rh probe fluorescence polarization; at 8.92 µM; active compounds read high
Sequence of (Lyso)-N-acylphosphatidylethanolamine lipase (Mus musculus) (Q8VD66 whole entry, looked up): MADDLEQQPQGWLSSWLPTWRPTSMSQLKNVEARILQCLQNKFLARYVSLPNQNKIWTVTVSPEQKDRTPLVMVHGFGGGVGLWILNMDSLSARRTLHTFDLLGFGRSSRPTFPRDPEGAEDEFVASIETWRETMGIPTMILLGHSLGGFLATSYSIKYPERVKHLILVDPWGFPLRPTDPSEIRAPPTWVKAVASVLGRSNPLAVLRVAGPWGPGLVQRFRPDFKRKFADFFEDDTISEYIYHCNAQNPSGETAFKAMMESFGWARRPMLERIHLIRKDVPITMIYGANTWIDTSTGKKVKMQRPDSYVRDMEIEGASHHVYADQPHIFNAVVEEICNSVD

[8] = tested on: HIV-1 integrase (multimerization); assay: HIV-1 IN multimer formation enhancers, counter-screen for LEDGF/p75 integration inhibitor project, biochemical, TR-FRET (AID 1053131); conditions: TR-FRET HIV-1 integrase multimerization, at 7.7 µM, active compounds read high
[9] = TR-FRET optical interference artefacts, confirmation, artefact control for LEDGF/p75-dependent integration inhibitor project, biochemical, HIV-1 IN multimerization (AID 1053135;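 active = inhibition above the mean over all tested compounds plus 3 SD, which no compound reached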;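 also: 0% = integrase with antibodies and DMSO and 100% = antibodies without integrase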); conditions: TR-FRET optical interference counterscreen, at 7.7 µM, active compounds read high
[10] = tested on: HIV-1 integrase / human LEDGF/p75 complex; assay: inhibitors of HIV-1 IN-LEDGF/p75 DNA integration, confirmation, biochemical, TR-FRET (AID 1053136; in the data active = inhibition above about 14%); conditions: TR-FRET LEDGF/p75-dependent HIV-1 integration, at 3.7 µM, active compounds read high
[11] = KLF5 expression inhibitors, confirmation, DLD-1 cells, luminescence (AID 1834;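 active = inhibition above a set limit taken from the earlier primary screen, cut at about 63% in these data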;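 also: 0% = DMSO wells and 100% = LY294002 at 200 µM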); conditions: DLD-1 KLF5 promoter firefly luciferase reporter, at 4 µM, active compounds read high
[12] = cytotoxicity in rat IEC-6 cells, cytotoxicity control for KLF5 inhibitor project, cell-based, luminescence, triplicate (AID 1905; in the data active = inhibition above about 23%;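 also: cells exposed to compounds for 48 hours before viability read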); conditions: IEC-6 rat intestinal cells, viability luminescence; at 4 µM; active compounds read high
[13] = growth loss of phage-infected E. coli expressing H. pylori AddAB, confirmation, AddAB inhibitor project, absorbance, E. coli V3065, T4 phage, triplicate (AID 488942;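 active = mean inhibition above a set limit taken from the earlier primary screen, cut at about 13% in these data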;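 also: higher means less bacterial growth since AddAB block lets phage replicate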); conditions: OD, at 11.9 µM, active compounds read high, T4 phage with gene 2 nonsense mutations
[14] = growth loss of RecBCD+ E. coli with mutant T4 phage, counter-screen for AddAB inhibitor project, absorbance, V66 E. coli (AID 488955;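 active = mean inhibition above the mean of solvent-only control wells plus 3 SD, cut at about 4% in these data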;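 also: optical density read after an 18 h incubation at 37 °C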); conditions: OD growth, at 11.9 µM, active compounds read high
[15] = bacterial viability inhibition counter-screen, confirmation, counter-screen for AddAB inhibitor project, absorbance (AID 488956; in the data active = inhibition above about 25%); conditions: absorbance (AddAB counterscreen), at 11.9 µM, active compounds read high
[16] = growth loss of phage-infected RecBCD+ E. coli, confirmation, RecBCD inhibitor project, absorbance, E. coli V66, T4 gene 2 phage (AID 651982;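 active = mean inhibition over triplicates exceeding the hit threshold derived in the original primary screen, cut at about 11% in these data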); conditions: E. coli V66 + T4 2- phage, growth OD; at 11.9 µM; active compounds read high
[17] = E. coli viability inhibition, counter-screen for RecBCD inhibitor project, absorbance, high throughput (AID 651983; in the data active = inhibition above about 20%;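 also: E. coli strain V66 grown with compound alone and no phage infection; 0% = bacteria with DMSO vehicle only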); conditions: absorbance (OD) growth, at 11.9 µM, active compounds read high
[18] = growth loss of phage-infected AddAB-carrying E. coli, confirmation, counter-screen for RecBCD inhibitor project, absorbance, E. coli V3065, T4 phage (AID 651984;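 active = mean inhibition above the solvent-only control wells' mean plus 3 SD, cut at about 22% in these data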;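 also: higher means less bacterial growth from phage killing when AddAB is blocked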); conditions: E. coli expressing H. pylori AddAB + T4 phage, OD growth; at 11.9 µM; active compounds read high; gene 2 mutant T4, recBCD-deleted host
[19] = biological target: Oxysterols receptor LXR-beta (Homo sapiens) (UniProt P55055); assay: LXR agonists, Gal4 luciferase reporter, confirmation, counter-screen for hcDAF-12 agonist project, cell-based, luminescence, HEK293, H. contortus campaign (AID 743027;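 active = mean percent activation of the reporter above a cutoff set as the average over tested compounds plus their standard deviation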); conditions: HEK293 Gal4-LXR tk-luc reporter, 24 h, at 6.8 µM, active compounds read high, normalized: DMSO 0%, positive control 100%
Sequence of Oxysterols receptor LXR-beta (Homo sapiens) (P55055 whole entry, looked up, the tested form may be a part): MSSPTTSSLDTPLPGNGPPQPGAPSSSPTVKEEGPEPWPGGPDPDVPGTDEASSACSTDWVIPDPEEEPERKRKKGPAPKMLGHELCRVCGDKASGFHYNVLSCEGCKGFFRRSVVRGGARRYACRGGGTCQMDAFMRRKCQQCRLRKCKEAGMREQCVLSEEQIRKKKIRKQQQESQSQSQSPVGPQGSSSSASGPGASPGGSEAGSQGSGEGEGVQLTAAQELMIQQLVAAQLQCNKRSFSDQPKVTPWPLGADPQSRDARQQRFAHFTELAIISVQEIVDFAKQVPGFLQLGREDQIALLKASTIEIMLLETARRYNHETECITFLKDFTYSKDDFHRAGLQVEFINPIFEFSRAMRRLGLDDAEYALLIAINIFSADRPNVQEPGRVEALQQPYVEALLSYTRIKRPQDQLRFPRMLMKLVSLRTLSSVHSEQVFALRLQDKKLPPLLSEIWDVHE

[20] = tested on: Nuclear hormone receptor DAF-12 (Haemonchus contortus); assay: H. contortus DAF-12 receptor agonists, confirmation, cell-based, luminescence, HEK293, lit1-tk-luc, triplicate (AID 743032;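 active = mean activation across triplicate tests above the threshold derived from the earlier primary screen, cut at about 5.5% in these data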;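 also: 0% = DMSO only wells and 100% = 3 µM Δ7-dafachronic acid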); conditions: HEK293 hcDAF-12 lit1-tk-luc reporter, at 6.8 µM, active compounds read high, % of Δ7-dafachronic acid response
[21] = biological target: Nuclear receptor coactivator 1 (Homo sapiens) (UniProt Q15788); assay: SRC1 coactivator transcriptional activity inhibitors, confirmation, cell-based, luminescence, quadruplicate (AID 588820;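 active = mean inhibition above 46.68%, the untreated control wells mean plus 3 SD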;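 also: 0% = DMSO wells and 100% = gossypol 36 µM treated wells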); conditions: HEK293 GAL4-SRC1 luciferase reporter, at 3.6 µM, active compounds read high
Sequence of Nuclear receptor coactivator 1 (Homo sapiens) (Q15788 whole entry, looked up, the tested form may be a part): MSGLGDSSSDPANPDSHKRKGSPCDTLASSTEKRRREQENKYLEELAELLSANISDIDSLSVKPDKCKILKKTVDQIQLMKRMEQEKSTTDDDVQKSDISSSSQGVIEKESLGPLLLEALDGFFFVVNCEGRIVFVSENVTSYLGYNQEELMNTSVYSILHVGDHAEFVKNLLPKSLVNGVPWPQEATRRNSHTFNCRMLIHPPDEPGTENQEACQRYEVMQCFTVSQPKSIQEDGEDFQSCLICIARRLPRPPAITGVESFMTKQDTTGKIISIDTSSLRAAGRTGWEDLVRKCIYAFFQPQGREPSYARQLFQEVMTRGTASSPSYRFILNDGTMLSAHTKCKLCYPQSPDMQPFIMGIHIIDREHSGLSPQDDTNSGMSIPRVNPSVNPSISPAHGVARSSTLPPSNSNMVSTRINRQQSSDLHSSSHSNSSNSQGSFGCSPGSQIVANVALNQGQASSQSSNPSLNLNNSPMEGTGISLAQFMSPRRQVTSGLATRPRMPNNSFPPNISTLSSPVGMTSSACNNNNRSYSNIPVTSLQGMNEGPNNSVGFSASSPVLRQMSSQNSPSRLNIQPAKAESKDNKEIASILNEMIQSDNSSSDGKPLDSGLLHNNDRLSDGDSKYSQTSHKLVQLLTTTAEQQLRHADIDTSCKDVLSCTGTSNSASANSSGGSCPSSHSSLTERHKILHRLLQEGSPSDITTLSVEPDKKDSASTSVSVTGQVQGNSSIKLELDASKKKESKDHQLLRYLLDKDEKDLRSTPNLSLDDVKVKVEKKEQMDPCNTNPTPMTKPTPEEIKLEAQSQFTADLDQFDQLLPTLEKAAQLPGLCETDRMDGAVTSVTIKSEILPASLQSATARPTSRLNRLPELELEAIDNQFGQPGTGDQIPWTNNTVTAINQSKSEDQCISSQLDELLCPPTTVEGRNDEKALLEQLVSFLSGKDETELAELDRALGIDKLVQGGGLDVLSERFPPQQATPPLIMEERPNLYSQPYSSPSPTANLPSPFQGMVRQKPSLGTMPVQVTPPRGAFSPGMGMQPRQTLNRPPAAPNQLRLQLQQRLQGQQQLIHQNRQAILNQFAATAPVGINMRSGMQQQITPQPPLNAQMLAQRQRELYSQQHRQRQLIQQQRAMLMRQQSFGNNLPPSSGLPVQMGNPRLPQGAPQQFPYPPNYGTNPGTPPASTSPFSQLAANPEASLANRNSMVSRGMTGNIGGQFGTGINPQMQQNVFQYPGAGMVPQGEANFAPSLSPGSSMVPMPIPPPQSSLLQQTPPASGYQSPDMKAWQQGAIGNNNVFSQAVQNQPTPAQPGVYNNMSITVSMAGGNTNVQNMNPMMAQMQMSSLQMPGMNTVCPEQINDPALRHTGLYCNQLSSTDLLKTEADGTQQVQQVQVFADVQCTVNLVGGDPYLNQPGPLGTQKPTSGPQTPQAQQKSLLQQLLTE

[22] = VP16 transactivation inhibitors, counter-screen for SRC1 inhibitor project, cell-based, luminescence, high throughput (AID 588824; in the data active = inhibition above about 25%); conditions: cell-based VP16 transactivation luciferase luminescence; at 3.6 µM; active compounds read high
[23] = biological target: Bcl-2-like protein 1 (Homo sapiens) (UniProt Q07817); assay: Bcl-xL inhibitors blocking Bim BH3 binding, confirmation, counter-screen for MCL1 inhibitor project, biochemical, fluorescence polarization (AID 2166;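 active = inhibition above a cutoff equal to the mean inhibition of all tested compounds plus 3 SD, cut at about 30% in these data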); conditions: GST-Bcl-xL / FITC-Bim BH3 peptide FP binding; at 10.9 µM; active compounds read high
Sequence of Bcl-2-like protein 1 (Homo sapiens) (Q07817 whole entry, looked up): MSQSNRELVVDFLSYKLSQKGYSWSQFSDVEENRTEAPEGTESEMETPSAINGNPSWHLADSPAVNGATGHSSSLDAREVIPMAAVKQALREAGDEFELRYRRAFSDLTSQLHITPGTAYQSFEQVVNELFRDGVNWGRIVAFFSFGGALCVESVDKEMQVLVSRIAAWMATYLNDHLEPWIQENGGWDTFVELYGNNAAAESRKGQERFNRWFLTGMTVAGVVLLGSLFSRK

[24] = biological target: Induced myeloid leukemia cell differentiation protein Mcl-1 (Homo sapiens) (UniProt Q07820); assay: inhibitors of MCL1 binding to BIM-BH3, confirmation, biochemical, fluorescence polarization, triplicate (AID 2168;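 active = inhibition above the average of all tested compounds plus 3 SD, cut at about 40% in these data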;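 also: 0% = DMSO wells and 100% = unlabeled Bim-BH3 control peptide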); conditions: GST-MCL1 / FITC-Bim-BH3 fluorescence polarization; at 10.9 µM; active compounds read high
Sequence of Induced myeloid leukemia cell differentiation protein Mcl-1 (Homo sapiens) (Q07820 whole entry, looked up): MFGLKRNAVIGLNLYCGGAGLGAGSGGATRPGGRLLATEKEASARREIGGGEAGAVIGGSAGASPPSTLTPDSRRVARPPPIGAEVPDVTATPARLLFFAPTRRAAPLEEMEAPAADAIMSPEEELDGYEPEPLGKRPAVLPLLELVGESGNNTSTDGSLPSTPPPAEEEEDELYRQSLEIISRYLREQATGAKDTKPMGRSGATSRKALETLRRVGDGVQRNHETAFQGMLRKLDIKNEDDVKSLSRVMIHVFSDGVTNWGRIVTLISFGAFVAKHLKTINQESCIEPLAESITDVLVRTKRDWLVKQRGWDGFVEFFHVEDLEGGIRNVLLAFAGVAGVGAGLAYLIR

[25] = biological target: Serine protease HTRA1 (Homo sapiens) (UniProt Q92743); assay: HTRA1 protease inhibitors, retest, confirmation, biochemical, fluorescence polarization (AID 540248;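 active = mean inhibition over three repeats above a set limit taken from the earlier primary screen, cut at about 37% in these data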;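 also: 0% = HTRA1 with DMSO and 100% = wells lacking HTRA1; inhibitors block probe binding so polarization drops and inhibition rises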); conditions: recombinant HTRA1, FP-rhodamine activity-based probe, at 5.96 µM, active compounds read high

Nc1ccc2nc3c(=O)[nH]c(=S)[nH]c3nc2c1
active: inhibition [1] 44.2% | inhibition [2] 62% | inhibition [3] 32.2% | inhibition [4] 45.3% | inhibition [6] 120% | inhibition [7] 53.5% | activation [8] 48.6% | inhibition [10] 83%
inactive: inhibition [5] 10.6% | inhibition [9] -245%

Cc1cc2c(c(=O)n1Cc1ccco1)C(c1ccccc1)C(C#N)=C(N)O2 (stereo unspecified)
inactive: activation [8] 1.58% | inhibition [9] -5.7% | inhibition [10] -9.1%

Oc1cccc(/C=N/Nc2ccc(Cl)nn2)c1O
inactive: inhibition [12] 0.35% | inhibition [2] 7.85% | inhibition [15] 20.9% | inhibition [16] 7.26% | inhibition [17] 9.97% | inhibition [9] -36.1% | inhibition [10] 10.1%
active: inhibition [11] 93.5% | inhibition [3] 29.2% | inhibition [13] 42.9% | inhibition [14] 15.7% | inhibition [18] 26% | activation [8] 10.1%

O=C(NC1CCCCC1)N1CCc2[nH]c3ccccc3c2C1
inactive: activation [8] 1.36% | inhibition [9] -6.83% | inhibition [10] 2.35%

O=C1OC(/C=C/c2ccccc2)=NC/1=C/c1ccco1
inactive: activation [8] -0.93% | inhibition [9] 4.71% | inhibition [10] -2.29%

O=C(O)CCC(=O)Nc1ccc(N2CCOCC2)cc1
inactive: activation [8] 0.12% | inhibition [9] -0.6% | inhibition [10] 1.39%

CC(C)Cn1c(N)c(C(=O)NCc2cccs2)c2nc3ccccc3nc21
inactive: inhibition [2] -4.29% | activation [8] 3.66% | inhibition [9] -13.3% | inhibition [10] -3.17%

CCc1cc2cc(OC)ccc2nc1SCC(=O)Nc1cc(OC)c(OC)cc1C(=O)O
inactive: activation [8] -3.01% | inhibition [9] 15.3% | inhibition [10] 5.77%

Cn1c(SCc2nc3ccccc3s2)nnc1-c1ccc2c(c1)OCO2
inactive: activation [8] 0.47% | inhibition [9] -2.33% | inhibition [10] -2.11%

Clc1cc(NC2CCCCC2)ncn1
inactive: activation [8] -0.3% | inhibition [9] 1.2% | inhibition [10] -4.64%

Cc1sc2nc(SCC(=O)c3ccc(O)c(O)c3)n(Cc3ccco3)c(=O)c2c1C
active: inhibition [10] 39.2%
inactive: activation [8] 8.33% | inhibition [9] -41.9%

Cc1cc(C(=O)NN=C/C=C/c2ccco2)n[nH]1
inactive: inhibition [9] -36.8% | inhibition [10] 6.81%
active: activation [8] 10.3%

CN(CC(=O)Nc1ccc(S(=O)(=O)N2CCCC2)cc1)Cc1ccc(Cl)c(Cl)c1
inactive: activation [8] 3.77% | inhibition [9] -13.1% | inhibition [10] 5.4%

c1ccc(C2=Nc3cccc4cccc(c34)N2)cc1
inactive: inhibition [1] 6.39% | activation [19] -0.31% | activation [20] 3.48% | activation [8] 4.54% | inhibition [9] -16.1% | inhibition [10] 8.24%

Cc1oc2c(c1C(=O)N1CCOCC1)C(=O)c1ccccc1C2=O
inactive: inhibition [2] 29.9% | inhibition [21] -13.7% | inhibition [22] 6.29% | activation [8] -2.24% | inhibition [9] 11.3%
active: inhibition [10] 20.2%

COc1ccc(S(=O)(=O)/N=C2\C=C(NS(=O)(=O)c3ccccc3)C(=O)c3ccccc32)cc1
inactive: activation [8] -2.79% | inhibition [9] 10% | inhibition [10] 5.95%
active: inhibition [2] 72.9%

C=CCn1c2ccccc2c2nnc(SCc3[nH]c(=O)[nH]c3C(=O)CCCCC(=O)OCC)nc21
active: inhibition [10] 24%
inactive: activation [8] -0.48% | inhibition [9] 2.45%

Oc1c(CN2CCOCC2)ccc(CN2CCOCC2)c1O
inactive: activation [8] -0.48% | inhibition [9] 1.64%
active: inhibition [10] 15.7%

Cc1c(CC(=O)N2CCN(C(=O)C3COc4ccccc4O3)CC2)c(=O)oc2c(O)c(O)ccc12 (stereo unspecified)
inactive: inhibition [5] -7.93% | inhibition [7] 16% | inhibition [9] -84.6%
active: inhibition [23] 69.1% | inhibition [24] 89% | inhibition [3] 78.1% | inhibition [25] 88.8% | inhibition [6] 60.5% | activation [8] 16.8% | inhibition [10] 86.8%

Cc1ccc(N=C2NC(=O)/C(=C/C=C/c3ccco3)S2)cc1C
inactive: inhibition [9] -49.5%
active: inhibition [3] 31.1% | activation [8] 13.8% | inhibition [10] 45.2%

Clc1ccc(C2=CSC3=Nc4cccc5cccc(c45)N23)cc1
active: inhibition [2] 85.1% | inhibition [7] 37.5% | inhibition [10] 24.5%
inactive: inhibition [4] -2.56% | inhibition [25] 13.7% | activation [8] 2.48% | inhibition [9] -8.94%

COc1ccccc1C1C(C#N)=C(N)Oc2c1c(-c1ccccc1)nn2-c1ccccc1 (stereo unspecified)
inactive: inhibition [1] -8.81% | inhibition [2] 12.6% | inhibition [4] 2.3% | activation [8] 0.86% | inhibition [9] -4.34% | inhibition [10] 1.22%
